# Columns and labels:
# Assay in all cases: DAPPL (digital affinity profiling via proximity ligation, sequencing); 10 mM Tris-HCl pH 7.5, 50 mM NaCl, 1 mM DTT, 4% glycerol, room temperature, 30 min; GST-TFs on glutathione beads, 16-mer random dsDNA library, 0.1% formaldehyde crosslink after washing; high values mean tight binding
# FLI1 = target: T1, FLI1 (Homo sapiens, UniProt Q01543 1-452); settings: protein: recombinant; tags: N-terminal GST; dsDNA, one strand shown
# T1 sequence: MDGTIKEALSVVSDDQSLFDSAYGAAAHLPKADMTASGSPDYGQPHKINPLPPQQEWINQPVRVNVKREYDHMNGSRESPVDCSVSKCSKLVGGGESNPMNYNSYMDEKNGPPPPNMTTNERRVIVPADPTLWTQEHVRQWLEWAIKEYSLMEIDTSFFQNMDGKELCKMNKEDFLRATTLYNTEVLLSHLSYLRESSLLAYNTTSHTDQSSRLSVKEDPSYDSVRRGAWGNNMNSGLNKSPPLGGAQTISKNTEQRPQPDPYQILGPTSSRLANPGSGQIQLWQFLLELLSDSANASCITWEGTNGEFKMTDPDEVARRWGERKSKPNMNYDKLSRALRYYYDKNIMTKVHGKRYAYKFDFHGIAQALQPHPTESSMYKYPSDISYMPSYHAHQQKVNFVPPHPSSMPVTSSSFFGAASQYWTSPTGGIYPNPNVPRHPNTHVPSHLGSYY
# Summary of the method: (§1)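 In yeast, human transcription factors were expressed with a GST fusion, then pulled down on glutathione beads and given DNA barcodes. Pooled with a tag-only sample, they were exposed to 200 nmole of a 16-mer random double-stranded DNA library (Tris/NaCl/DTT/glycerol buffer, room temperature, 30 min), washed, crosslinked with 0.1% formaldehyde, proximity-ligated using BsaI/T4 ligase for 1 h at 37 °C, PCR-amplified and read on an Illumina NextSeq500. Each hexamer's frequency of reads for a factor, divided by the matching frequency for the tag-only sample, gives the binding signal.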
# ELK1 = target: T2, ELK1 (Homo sapiens, UniProt P19419 1-428); settings: protein: recombinant; tags: N-terminal GST; dsDNA, one strand shown
# T2 sequence: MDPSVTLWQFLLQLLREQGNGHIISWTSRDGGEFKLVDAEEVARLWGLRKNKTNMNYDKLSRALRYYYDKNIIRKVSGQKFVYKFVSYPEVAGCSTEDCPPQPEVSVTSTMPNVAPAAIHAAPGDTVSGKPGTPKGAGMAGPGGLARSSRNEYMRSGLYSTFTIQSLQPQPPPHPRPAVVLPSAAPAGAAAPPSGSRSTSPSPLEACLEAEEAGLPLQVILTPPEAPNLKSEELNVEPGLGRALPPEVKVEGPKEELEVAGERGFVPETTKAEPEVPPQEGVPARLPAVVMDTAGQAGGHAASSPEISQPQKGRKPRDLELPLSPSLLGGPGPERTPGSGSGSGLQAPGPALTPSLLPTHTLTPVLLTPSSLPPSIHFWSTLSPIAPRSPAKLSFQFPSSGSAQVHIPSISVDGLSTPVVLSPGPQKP
# Summary of the method: as §1
# GABPA = target: T3, GABPA (Homo sapiens, UniProt Q06546 1-454); settings: protein: recombinant; tags: N-terminal GST; dsDNA, one strand shown
# T3 sequence: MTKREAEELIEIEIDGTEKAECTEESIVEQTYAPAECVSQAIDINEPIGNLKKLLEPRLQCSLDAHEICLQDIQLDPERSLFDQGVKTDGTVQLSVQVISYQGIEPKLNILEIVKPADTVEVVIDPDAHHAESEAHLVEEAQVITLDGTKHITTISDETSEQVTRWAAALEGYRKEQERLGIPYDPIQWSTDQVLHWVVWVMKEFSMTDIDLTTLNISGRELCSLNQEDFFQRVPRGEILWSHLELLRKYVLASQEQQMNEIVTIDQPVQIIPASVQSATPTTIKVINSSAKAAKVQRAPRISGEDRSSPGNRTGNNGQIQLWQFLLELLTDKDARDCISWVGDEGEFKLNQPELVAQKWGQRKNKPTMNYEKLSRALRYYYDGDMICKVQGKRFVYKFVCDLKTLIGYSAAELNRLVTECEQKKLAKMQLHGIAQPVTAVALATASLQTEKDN
# Summary of the method: as §1
# ERG = target: T4, ERG (Homo sapiens, UniProt P11308 1-479); settings: protein: recombinant; tags: N-terminal GST; dsDNA, one strand shown
# T4 sequence: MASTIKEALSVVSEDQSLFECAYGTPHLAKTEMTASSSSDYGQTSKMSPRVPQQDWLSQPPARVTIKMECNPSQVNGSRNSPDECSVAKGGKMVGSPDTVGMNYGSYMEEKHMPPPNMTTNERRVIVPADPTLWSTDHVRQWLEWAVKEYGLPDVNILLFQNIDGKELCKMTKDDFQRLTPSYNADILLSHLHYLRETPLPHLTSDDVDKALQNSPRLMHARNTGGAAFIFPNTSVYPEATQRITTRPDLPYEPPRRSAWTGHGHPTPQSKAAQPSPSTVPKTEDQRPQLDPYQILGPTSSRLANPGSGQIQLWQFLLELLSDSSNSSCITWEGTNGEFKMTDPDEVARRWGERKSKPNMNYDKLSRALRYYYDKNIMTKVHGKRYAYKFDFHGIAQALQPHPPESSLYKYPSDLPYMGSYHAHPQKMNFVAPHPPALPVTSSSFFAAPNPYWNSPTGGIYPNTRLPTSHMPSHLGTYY
# Summary of the method: as §1
# ELF1 = ELF1 (Homo sapiens, UniProt P32519 1-619); settings: protein: recombinant; tags: N-terminal GST; dsDNA, one strand shown
# Chain of ELF1 (P32519 whole entry): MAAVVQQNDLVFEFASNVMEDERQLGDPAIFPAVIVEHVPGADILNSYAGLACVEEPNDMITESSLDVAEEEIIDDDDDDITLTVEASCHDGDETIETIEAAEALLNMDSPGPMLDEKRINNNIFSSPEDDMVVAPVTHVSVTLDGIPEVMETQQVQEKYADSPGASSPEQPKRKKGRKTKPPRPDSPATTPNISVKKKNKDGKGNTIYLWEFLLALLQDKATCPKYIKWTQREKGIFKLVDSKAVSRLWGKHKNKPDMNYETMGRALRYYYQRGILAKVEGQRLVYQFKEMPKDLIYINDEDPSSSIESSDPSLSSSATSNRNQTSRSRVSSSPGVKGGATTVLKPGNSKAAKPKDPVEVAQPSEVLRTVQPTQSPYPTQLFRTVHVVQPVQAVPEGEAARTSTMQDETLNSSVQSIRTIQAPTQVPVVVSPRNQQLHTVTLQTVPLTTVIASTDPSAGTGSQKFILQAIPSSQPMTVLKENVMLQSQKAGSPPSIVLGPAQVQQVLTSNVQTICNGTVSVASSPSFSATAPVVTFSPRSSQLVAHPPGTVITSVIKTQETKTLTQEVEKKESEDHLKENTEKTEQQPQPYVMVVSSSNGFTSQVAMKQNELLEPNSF
# Summary of the method: as §1
# EHF = target: T5, EHF (Homo sapiens, UniProt Q9NZC4 1-300); settings: protein: recombinant; tags: N-terminal GST; dsDNA, one strand shown
# T5 sequence: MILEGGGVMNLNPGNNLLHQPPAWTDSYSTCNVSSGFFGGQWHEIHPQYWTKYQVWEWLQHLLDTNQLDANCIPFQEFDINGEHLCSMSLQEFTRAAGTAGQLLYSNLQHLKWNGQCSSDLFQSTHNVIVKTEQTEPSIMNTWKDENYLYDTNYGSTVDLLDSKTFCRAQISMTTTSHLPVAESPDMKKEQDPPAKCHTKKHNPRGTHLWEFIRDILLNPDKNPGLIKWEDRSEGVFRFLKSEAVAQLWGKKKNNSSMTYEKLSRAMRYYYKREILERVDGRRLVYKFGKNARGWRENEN
# Summary of the method: as §1
# SPI1 = SPI1 (Homo sapiens, UniProt P17947 1-270); settings: protein: recombinant; tags: N-terminal GST; dsDNA, one strand shown
# Summary of the method: as §1
# SPIB = SPIB (Homo sapiens, UniProt Q01892 1-262); settings: protein: recombinant; tags: N-terminal GST; dsDNA, one strand shown
# Chain of SPIB (Q01892 whole entry): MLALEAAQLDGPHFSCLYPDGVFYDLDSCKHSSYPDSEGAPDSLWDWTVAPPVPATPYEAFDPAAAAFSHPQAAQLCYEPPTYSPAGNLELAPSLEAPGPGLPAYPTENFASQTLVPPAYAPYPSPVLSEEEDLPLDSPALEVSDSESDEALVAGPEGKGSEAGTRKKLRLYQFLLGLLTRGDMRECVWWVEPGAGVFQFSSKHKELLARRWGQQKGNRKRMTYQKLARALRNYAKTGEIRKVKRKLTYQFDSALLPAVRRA
# Summary of the method: as §1
# ELK3 = target: T6, ELK3 (Homo sapiens, UniProt P41970 1-407); settings: protein: recombinant; tags: N-terminal GST; dsDNA, one strand shown
# T6 sequence: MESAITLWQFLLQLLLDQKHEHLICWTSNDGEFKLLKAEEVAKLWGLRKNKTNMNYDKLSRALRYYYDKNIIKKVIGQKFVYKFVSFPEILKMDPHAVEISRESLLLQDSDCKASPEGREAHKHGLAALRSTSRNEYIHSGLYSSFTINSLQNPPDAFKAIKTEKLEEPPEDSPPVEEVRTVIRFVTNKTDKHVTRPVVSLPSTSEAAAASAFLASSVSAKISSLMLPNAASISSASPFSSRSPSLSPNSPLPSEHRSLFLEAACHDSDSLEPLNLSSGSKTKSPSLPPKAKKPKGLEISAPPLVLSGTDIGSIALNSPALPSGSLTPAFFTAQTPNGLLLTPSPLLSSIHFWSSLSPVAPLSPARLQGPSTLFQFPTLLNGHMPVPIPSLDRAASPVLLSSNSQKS
# Summary of the method: as §1
# FEV = target: T7, FEV (Homo sapiens, UniProt Q99581 1-238); settings: protein: recombinant; tags: N-terminal GST; dsDNA, one strand shown
# T7 sequence: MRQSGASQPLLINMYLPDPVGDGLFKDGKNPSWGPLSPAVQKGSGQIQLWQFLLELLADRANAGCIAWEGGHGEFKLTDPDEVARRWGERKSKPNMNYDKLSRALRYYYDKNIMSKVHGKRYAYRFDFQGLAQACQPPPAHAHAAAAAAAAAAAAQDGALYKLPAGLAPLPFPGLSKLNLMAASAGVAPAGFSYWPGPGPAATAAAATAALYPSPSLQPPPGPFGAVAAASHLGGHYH
# Summary of the method: as §1
# ETV5 = ETV5 (Homo sapiens, UniProt P41161 1-510); settings: protein: recombinant; tags: N-terminal GST; dsDNA, one strand shown
# Chain of ETV5 (P41161 whole entry): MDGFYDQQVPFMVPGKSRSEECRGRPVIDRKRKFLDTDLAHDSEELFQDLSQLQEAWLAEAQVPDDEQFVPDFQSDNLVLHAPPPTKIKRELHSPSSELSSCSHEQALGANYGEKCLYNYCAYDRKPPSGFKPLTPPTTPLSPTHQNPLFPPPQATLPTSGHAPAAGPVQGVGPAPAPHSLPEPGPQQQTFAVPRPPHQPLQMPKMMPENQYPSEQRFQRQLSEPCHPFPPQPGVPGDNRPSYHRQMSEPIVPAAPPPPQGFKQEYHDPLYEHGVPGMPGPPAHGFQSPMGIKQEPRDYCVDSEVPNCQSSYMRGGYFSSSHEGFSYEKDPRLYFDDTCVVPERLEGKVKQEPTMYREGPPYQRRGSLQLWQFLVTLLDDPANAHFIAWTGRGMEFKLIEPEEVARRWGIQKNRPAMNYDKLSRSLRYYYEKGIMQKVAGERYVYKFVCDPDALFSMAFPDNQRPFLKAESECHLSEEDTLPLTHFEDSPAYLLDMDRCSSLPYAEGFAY
# Summary of the method: as §1
# HSF1 = HSF1 (Homo sapiens, UniProt Q00613 1-529); settings: protein: recombinant; tags: N-terminal GST; chain copies: 3; dsDNA, one strand shown
# Chain of HSF1 (Q00613 whole entry): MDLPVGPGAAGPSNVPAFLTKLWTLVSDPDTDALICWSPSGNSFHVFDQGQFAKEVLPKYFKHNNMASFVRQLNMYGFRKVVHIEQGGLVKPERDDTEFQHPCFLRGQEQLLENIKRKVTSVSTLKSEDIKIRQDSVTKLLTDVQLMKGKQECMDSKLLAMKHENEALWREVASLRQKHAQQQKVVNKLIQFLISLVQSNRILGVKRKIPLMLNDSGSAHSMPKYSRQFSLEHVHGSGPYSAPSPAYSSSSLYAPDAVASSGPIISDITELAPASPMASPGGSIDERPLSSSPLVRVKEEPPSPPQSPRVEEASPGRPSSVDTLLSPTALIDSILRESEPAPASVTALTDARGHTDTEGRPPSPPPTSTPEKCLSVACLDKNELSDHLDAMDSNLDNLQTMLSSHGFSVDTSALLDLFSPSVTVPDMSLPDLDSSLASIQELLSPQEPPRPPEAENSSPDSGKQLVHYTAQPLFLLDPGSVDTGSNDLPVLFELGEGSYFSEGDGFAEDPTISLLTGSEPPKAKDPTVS
# Summary of the method: as §1
# SPIC = target: T8, SPIC (Homo sapiens, UniProt Q8N5J4 1-248); settings: protein: recombinant; tags: N-terminal GST; dsDNA, one strand shown
# T8 sequence: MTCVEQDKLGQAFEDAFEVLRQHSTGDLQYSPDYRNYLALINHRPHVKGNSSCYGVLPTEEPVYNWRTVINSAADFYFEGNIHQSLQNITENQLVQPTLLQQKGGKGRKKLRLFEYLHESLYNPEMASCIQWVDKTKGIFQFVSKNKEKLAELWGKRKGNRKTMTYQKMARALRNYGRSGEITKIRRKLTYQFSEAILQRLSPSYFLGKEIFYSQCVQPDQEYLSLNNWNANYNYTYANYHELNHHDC
# Summary of the method: as §1
# ELF4 = ELF4 (Homo sapiens, UniProt Q99607 1-663); settings: protein: recombinant; tags: N-terminal GST; dsDNA, one strand shown
# Chain of ELF4 (Q99607 whole entry): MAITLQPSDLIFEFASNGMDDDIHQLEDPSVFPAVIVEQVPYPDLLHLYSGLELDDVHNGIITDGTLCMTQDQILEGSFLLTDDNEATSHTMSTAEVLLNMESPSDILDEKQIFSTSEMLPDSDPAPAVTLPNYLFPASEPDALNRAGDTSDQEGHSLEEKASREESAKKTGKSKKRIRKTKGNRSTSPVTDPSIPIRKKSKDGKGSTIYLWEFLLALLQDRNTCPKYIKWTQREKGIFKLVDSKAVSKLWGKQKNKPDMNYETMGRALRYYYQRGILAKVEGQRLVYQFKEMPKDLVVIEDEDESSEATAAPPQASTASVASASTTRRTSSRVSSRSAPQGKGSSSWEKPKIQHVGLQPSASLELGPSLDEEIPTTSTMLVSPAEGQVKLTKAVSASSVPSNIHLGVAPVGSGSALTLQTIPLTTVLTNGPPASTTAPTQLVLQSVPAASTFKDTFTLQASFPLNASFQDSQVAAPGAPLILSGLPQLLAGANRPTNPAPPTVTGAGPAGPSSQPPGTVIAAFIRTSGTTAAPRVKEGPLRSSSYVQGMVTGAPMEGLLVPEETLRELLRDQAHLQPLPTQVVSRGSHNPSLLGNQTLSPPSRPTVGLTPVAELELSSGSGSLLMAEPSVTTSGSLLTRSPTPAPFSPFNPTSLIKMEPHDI
# Summary of the method: as §1
# ELK4 = target: T9, ELK4 (Homo sapiens, UniProt P28324-2 1-405); settings: protein: recombinant; tags: N-terminal GST; dsDNA, one strand shown
# T9 sequence: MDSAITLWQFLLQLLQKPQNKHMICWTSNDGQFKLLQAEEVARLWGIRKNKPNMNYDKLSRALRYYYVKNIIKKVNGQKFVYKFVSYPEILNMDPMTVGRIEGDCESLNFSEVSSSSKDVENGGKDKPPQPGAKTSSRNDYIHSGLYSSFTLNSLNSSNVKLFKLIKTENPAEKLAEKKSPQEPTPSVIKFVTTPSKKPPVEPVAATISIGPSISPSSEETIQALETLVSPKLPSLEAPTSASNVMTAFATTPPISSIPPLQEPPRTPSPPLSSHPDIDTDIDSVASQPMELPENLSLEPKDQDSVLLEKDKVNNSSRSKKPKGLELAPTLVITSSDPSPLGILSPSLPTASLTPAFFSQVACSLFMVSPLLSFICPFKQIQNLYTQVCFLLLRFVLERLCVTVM
# Summary of the method: as §1
# ETV2 = target: T10, ETV2 (Homo sapiens, UniProt O00321 1-342); settings: protein: recombinant; tags: N-terminal GST; dsDNA, one strand shown
# T10 sequence: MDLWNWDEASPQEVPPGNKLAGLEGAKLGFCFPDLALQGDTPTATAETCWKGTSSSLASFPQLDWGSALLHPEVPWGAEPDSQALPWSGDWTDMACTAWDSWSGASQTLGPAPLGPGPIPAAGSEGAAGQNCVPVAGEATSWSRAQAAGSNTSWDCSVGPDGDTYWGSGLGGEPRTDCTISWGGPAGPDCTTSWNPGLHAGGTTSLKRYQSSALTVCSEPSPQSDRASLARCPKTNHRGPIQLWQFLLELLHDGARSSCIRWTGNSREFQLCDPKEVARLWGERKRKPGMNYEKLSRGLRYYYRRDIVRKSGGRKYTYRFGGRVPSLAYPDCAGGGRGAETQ
# Summary of the method: as §1
# ELF3 = target: T11, ELF3 (Homo sapiens, UniProt P78545 1-371); settings: protein: recombinant; tags: N-terminal GST; dsDNA, one strand shown
# T11 sequence: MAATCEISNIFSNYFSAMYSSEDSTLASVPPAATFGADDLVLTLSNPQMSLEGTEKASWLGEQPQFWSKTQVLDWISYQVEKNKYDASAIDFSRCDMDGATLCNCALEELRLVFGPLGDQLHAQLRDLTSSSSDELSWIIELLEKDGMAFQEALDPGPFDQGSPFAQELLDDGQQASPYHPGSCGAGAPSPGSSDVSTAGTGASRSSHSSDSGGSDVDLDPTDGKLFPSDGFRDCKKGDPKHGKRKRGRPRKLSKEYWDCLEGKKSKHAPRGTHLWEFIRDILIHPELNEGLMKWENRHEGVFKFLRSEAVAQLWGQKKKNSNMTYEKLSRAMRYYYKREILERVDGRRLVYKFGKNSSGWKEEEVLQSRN
# Summary of the method: as §1
# ETV1 = ETV1 (Homo sapiens, UniProt P50549 1-477); settings: protein: recombinant; tags: N-terminal GST; dsDNA, one strand shown
# Chain of ETV1 (P50549 whole entry): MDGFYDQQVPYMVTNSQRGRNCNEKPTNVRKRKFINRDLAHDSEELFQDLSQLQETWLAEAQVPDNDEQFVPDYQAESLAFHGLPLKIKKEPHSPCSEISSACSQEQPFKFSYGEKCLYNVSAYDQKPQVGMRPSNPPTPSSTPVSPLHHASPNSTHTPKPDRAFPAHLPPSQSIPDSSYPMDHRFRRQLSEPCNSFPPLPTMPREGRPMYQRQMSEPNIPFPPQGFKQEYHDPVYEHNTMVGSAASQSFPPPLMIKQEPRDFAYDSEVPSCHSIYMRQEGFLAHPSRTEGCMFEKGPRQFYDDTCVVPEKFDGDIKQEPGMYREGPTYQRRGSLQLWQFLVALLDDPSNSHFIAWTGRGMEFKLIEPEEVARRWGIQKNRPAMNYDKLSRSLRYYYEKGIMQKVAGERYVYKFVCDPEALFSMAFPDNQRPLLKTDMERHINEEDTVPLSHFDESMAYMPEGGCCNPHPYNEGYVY
# Summary of the method: as §1
sequence,measurement,setting,value
ACGTAC,binding signal,FLI1,"1.24 fold enrichment (6-mer frequency, TF over GST control)"
same,binding signal,ELK1,"1.16 fold enrichment (6-mer frequency, TF over GST control)"
same,binding signal,GABPA,"1.13 fold enrichment (6-mer frequency, TF over GST control)"
same,binding signal,ERG,"1.08 fold enrichment (6-mer frequency, TF over GST control)"
same,binding signal,ELF1,"1.16 fold enrichment (6-mer frequency, TF over GST control)"
same,binding signal,EHF,"1.15 fold enrichment (6-mer frequency, TF over GST control)"
same,binding signal,SPI1,"1.18 fold enrichment (6-mer frequency, TF over GST control)"
same,binding signal,SPIB,"1.11 fold enrichment (6-mer frequency, TF over GST control)"
same,binding signal,ELK3,"1.19 fold enrichment (6-mer frequency, TF over GST control)"
same,binding signal,FEV,"1.17 fold enrichment (6-mer frequency, TF over GST control)"
same,binding signal,ETV5,"1.21 fold enrichment (6-mer frequency, TF over GST control)"
same,binding signal,HSF1,"1.04 fold enrichment (6-mer frequency, TF over GST control)"
same,binding signal,SPIC,"1.18 fold enrichment (6-mer frequency, TF over GST control)"
same,binding signal,ELF4,"1.23 fold enrichment (6-mer frequency, TF over GST control)"
same,binding signal,ELK4,"1.24 fold enrichment (6-mer frequency, TF over GST control)"
same,binding signal,ETV2,"1.32 fold enrichment (6-mer frequency, TF over GST control)"
same,binding signal,ELF3,"1.25 fold enrichment (6-mer frequency, TF over GST control)"
same,binding signal,ETV1,"1.18 fold enrichment (6-mer frequency, TF over GST control)"

# Reference: publication PMC7862700, “An all-to-all approach to the identification of sequence-specific readers for epigenetic DNA modifications on cytosine”
